BoNT-F LC inh = BoNT F light chain protease inhibition; Multiplex microsphere protease cleavage assay, flow cytometry; hit rate 0.22% among 360,000; inhibition, % at 10 µM; AID 588497; in the data active means inhibition above about 35%, passing the limit was not always enough; inconclusive means no clear call, values can overlap the other calls; further: plate controls were buffer without enzyme for full effect and enzyme alone for no effect
FBA Mtb inh = inhibitors of M. tuberculosis fructose-bisphosphate aldolase; P9WQA3; purified M. tuberculosis FBA, fluorescence read-out; inhibition, % at 1 µM; hit rate 2.3% among 360,000; AID 588726; in the data active means inhibition above about 27%;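 further: 0% = vehicle and 100% = reference inhibitor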
Target sequence (P9WQA3 whole entry, looked up): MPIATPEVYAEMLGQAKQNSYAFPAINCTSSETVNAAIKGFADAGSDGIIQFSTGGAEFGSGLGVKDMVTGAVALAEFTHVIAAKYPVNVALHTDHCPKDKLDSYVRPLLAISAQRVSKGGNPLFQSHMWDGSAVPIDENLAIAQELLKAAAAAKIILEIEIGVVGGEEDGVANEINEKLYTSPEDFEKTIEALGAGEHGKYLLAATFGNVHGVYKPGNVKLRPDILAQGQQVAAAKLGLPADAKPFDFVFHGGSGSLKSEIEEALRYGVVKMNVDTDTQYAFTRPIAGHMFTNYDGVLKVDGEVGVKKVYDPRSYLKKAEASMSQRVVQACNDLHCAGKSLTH
Anthrax LF prot = blocks Bacillus anthracis lethal factor protease. P15917. multiplex microsphere protease cleavage assay, LF. inhibition, % at 10 µM. hit rate 0.12% among 360,000; further: plate controls were buffer without enzyme for full effect and enzyme alone for no effect
BoNT-A LC inh2 = blocks Botulinum neurotoxin A light chain protease | AID 588499 | inhibition, % at 10 µM | multiplex microsphere protease substrate cleavage, flow cytometry | hit rate 0.17% among 360,000; further: plate controls were buffer without enzyme for full effect and enzyme alone for no effect
Bead autofluor = counter-screen for toxin protease inhibitors: compound fluorescence; hit rate 3.1% among 360,000; compound autofluorescence counterscreen, microsphere flow cytometry; hits give high values; fluorescence intensity (concentration not given with the values); in the data active means fluorescence intensity above about 16000; inconclusive means no clear call, values can overlap the other calls
GDH-TPI inh = GDH-TPI coupled enzyme inhibition counter-screen; hit rate 1.2% among 360,000; inhibition, % at 4.8 µM; AID 588335; GDH-TPI coupled enzyme counterscreen, NADH absorbance; in the data active means inhibition above about 30%;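 further: 0% = DMSO wells and 100% = wells lacking the enzyme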
* = called active by the depositor; ? = inconclusive; · = no result given; + = active, no number. Most compounds without a hit are left out; they make up all but 6.7% or so of the library. Unless noted, no stated cut-off is given here; in the data, active means inhibition above about 30%; inconclusive means no clear call, values can overlap the other calls; inactive means below that.

SMILES	BoNT-F LC inh	FBA Mtb inh	Anthrax LF prot	BoNT-A LC inh2	Bead autofluor	GDH-TPI inh
Cc1cc(=O)oc2cc(OCCCN3C(=O)c4ccccc4C3=O)ccc12	-5	1	-1	0	2134	13
Nc1c(-c2ccc3c(c2)OCCO3)oc2ccccc2c1=O	-2	+	-2	0	6018	-2
O=C(Nc1ccc(S(=O)(=O)Nc2ccccn2)cc1)c1cccc(Br)c1	0	0	3	2	5552	2
O=C1N=C(N2CCCCC2)SC1=C1CCCCC1	11	-2	5	-1	2914	-3
Nc1cc(=O)[nH]c(SCC(=O)NC2CCCc3ccccc32)n1 (stereo not drawn)	0	1	5	1	4557	5
C/C(=C\C(=O)c1ccc(C)o1)Nc1ccc2c(c1)OCO2	-12	4	-12	-2	23606*	15
Cc1ccc(-n2c3nc(=O)[nH]c(=O)c-3cc3c(C)nn(-c4ccccc4)c32)c(C)c1	5	+	-5	1	9781	21
CCc1nnc(NC(=O)CSc2nnc(CNc3ccc(F)cc3)n2C2CCCCC2)s1	0	1	-5	0	16238*	7
O=C(OC1CCN(c2ncc(C(F)(F)F)cc2Cl)CC1)c1ccc(Cl)cc1	-3	-6	-2	0	24209*	5
NC(=O)C1(N2CCCCC2)CCN(CC(=O)Nc2cc(Cl)ccc2Cl)CC1	-6	-7	-4	-3	24349*	4
Cc1cccc(C)c1NC(=O)CS(=O)CC(=O)Nc1ccc(F)cc1F (stereo not drawn)	10	0	0	1	3347	9
C=CCNC(=O)C(=O)c1c(-c2ccccc2)[nH]c2ccccc12	-3	-3	-1	1	5759	29
CCN(CC)CCCCOc1ccccc1OC	-1	2	-2	1	20460*	-4
Clc1ccc(/C=N/c2c(-c3ccco3)nc3ccccn23)cc1	-12	8	-13	-1	9419	14
CS(=O)(=O)Nc1cccc(-c2cc(NC=O)c3ncc(-c4ccc(F)cc4)n3c2)c1	-2	5	-6	0	2968	16
O=c1cc(-c2ccc3c(c2)OCO3)oc2ccccc12	-17	22	-3	-1	7669	39*
N/C(=N\OS(=O)(=O)c1ccc(Br)cc1)c1ccncc1	6	1	3	3	21736*	4
O=C(N/N=C\c1ccc(Sc2ccccn2)o1)c1cccc(Br)c1	5	-1	5	1	9206	32*
COc1cc(C=O)ccc1O	4	-1	-8	0	2962	58*
CCC(Oc1ccc(C)c(C)c1)C(=O)O (stereo not drawn)	-1	-4	4	0	16400*	12
Cn1c(N)c(C(=O)Nc2ccccc2F)sc1=S	31	3	21	2	2914	24
CCOc1ccc(NC(=S)/C(=C(\[O-])c2ccc(C)c([N+](=O)[O-])c2)[n+]2ccccc2)cc1	-34	4	-9	9	4794	7
CCOC(=O)c1ccc(COC(=O)c2ccc(-c3nnc(-c4ccccc4)o3)cc2)o1	5	0	0	0	4790	-2
COCCNC(=O)CCSc1nc(-c2ccc(OC)cc2)cc(C(F)(F)F)n1	3	22	2	1	2886	36*
COc1cc(S(=O)(=O)Nc2cccc3cn[nH]c23)c(OC)cc1C	1	5	0	-1	6115	-8
SMILES	BoNT-F LC inh	FBA Mtb inh	Anthrax LF prot	BoNT-A LC inh2	Bead autofluor	GDH-TPI inh
CCOc1ccc(Nc2nc3c(c(=O)[nH]2)CCCC3)cc1	3	-3	-3	0	3197	6
Nc1nn(-c2ccccc2)c(N)c1N=Nc1ccccc1	4	-1	-2	1	8864	34*
O=C(Cc1cccs1)NCc1ccco1	-9	1	2	0	3874	-2
O=C(NCCCN1CCCC1=O)c1ccc2c(c1)OCO2	1	-3	1	?	20949*	2
Cc1cccc(N2C(=O)C3CCCN3C2=S)c1C (stereo not drawn)	-7	-1	1	-3	?	0
CCN[C@@H](C)Cc1cccc(C(F)(F)F)c1	0	0	7	0	6222	-13
COc1cc(OC)cc(-n2nnnc2SCC(=O)NCCc2ccc(OC)c(OC)c2)c1	2	0	-2	0	4658	-2
c1ccc(-c2nc3ccccc3nc2N2CCOCC2)cc1	-1	15	1	5	2786	15
COP(=O)(OC)c1nc(-c2cccc3ccccc23)oc1N1CCCCC1	0	+	0	-1	4389	10
Cc1ccc2cc(C(c3nnnn3C3CCCC3)N(Cc3ccco3)Cc3cccs3)c(=O)[nH]c2c1 (stereo not drawn)	-5	2	-3	-2	24754*	14
Cc1cc2c(n1-c1ccc(C(N)=O)cc1)CC(C)(C)CC2=O	-3	1	-2	?	22230*	1
COc1cc2cnc(-c3ccccc3)c(-c3ccc(C#N)cc3)c2cc1OC	-2	5	3	0	3535	7
COc1ccc(C2C=C(c3ccc(C)cc3)Nc3ncnn32)cc1 (stereo not drawn)	-1	+	-1	0	3203	4
CC1(C2CC2)NC(=O)N(CC(=O)N2CCN(S(=O)(=O)c3ccc(F)c(F)c3)CC2)C1=O (stereo not drawn)	-3	1	-4	0	3968	9
O=C1N[C@@H](Cc2ccccc2)C(=O)N2[C@H]1C[C@H]1c3ccccc3N(OOSc3ccccc3)[C@H]12	0	1	-2	0	3810	3
COc1ccccc1C=NNc1nc(C)cc(=O)[nH]1	0	0	8	0	3097	37*
Cn1c(=O)c2cnc(-c3ccc(C(F)(F)F)cc3)nc2n(C)c1=O	?	2	-5	?	4327	0
CCOc1ccc(N=Cc2c(O)n(C(C)(C)C)c(=O)[nH]c2=O)cc1	-3	-1	-2	0	23346*	28
COc1ccccc1NC(=O)CSc1ncn(-c2ccccc2)n1	9	0	-5	?	20548*	-18
O=c1[nH]c(=O)n(Cc2ccco2)c2c1C(C(F)(F)F)(C(F)(F)F)N=C(C1CCCCC1)N2	2	-3	-15	2	20476*	0
CCOC(=O)c1ccc(NC(=O)C2CCCN(S(=O)(=O)c3ccc(F)cc3)C2)cc1 (stereo not drawn)	-4	-1	0	-1	24696*	1
C=C(C)COc1ccc2c(C)c(CC(=O)N3C[C@H]4C[C@@H](C3)c3cccc(=O)n3C4)c(=O)oc2c1	-7	114*	6	-1	4035	29
CCOC(=O)C1=C(C)NC(C)=C(C(=O)OCCNC(=O)c2cccnc2)C1c1cccc([N+](=O)[O-])c1 (stereo not drawn)	6	1	1	0	9774	20
COc1ccc(N=Cc2c(O)n(C)c(=O)n(C)c2=O)cc1	-4	1	5	0	2964	26
COc1ccc(C(C)C)cc1S(=O)(=O)Nc1ccc(Cl)cn1	-3	5	-2	?	22386*	1
Cn1c(SCCOc2ccccc2Cl)nnc1-c1cccs1	-1	3	0	2	22281*	-9
O=C1N(CN2CCN(c3cccc(Cl)c3)CC2)c2ccccc2C12OCCCO2	6	3	-8	8	21061*	-1
CCN(C(=O)COC(=O)/C=C/c1ccc(C)o1)c1c(N)n(Cc2ccccc2)c(=O)[nH]c1=O	2	1	-4	-2	6941	22
